In the supplement of paper PMC12669032:

How the values were obtained:
Experiment in all cases: growth AUC relative to DMSO control (median of replicates) (fraction); higher = more growth (less inhibition), active = hit call of the paper
Conditions in all cases: 20 µM; 24 h;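 active = AUC reduced over 20% with Padj below 0.05 in at least 2 of 3 replicates; inactive = otherwise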
Coprococcus comes = system: Coprococcus comes
How it was run: (§1)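 Starting at OD600 0.05, gut bacterial monocultures in mGAM were grown anaerobically at 37 °C with 20 µM compound (1% DMSO) under pierced gas-permeable seals. OD600 was read every hour for 24 h, and the lowest OD of each curve was set to 0. Area under the growth curve was normalised to the plate median of solvent-only wells, or to row and column medians on the industrial chemical plate, and the median of three biological replicates grown on separate days is given.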

Escherichia coli ED1a = system: Escherichia coli ED1a
How it was run: as §1

Escherichia coli IAI1 = system: Escherichia coli IAI1
How it was run: as §1

Eubacterium rectale = system: Eubacterium rectale
How it was run: as §1

[1] = system: Fusobacterium nucleatum subsp. animalis
How it was run: as §1

Lactobacillus gasseri = system: Lactobacillus gasseri
How it was run: as §1

Lactobacillus paracasei = system: Lactobacillus paracasei
How it was run: as §1

Odoribacter splanchnicus = system: Odoribacter splanchnicus
How it was run: as §1

[2] = system: Parabacteroides distasonis
How it was run: as §1

Parabacteroides merdae = system: Parabacteroides merdae
How it was run: as §1

Measured: growth AUC

CC1(C)CC/C(=C\c2ccc(Cl)cc2)C1(O)Cn1cncn1 (stereo not given)
inactive: Coprococcus comes 0.974 | Escherichia coli ED1a 0.999 | Escherichia coli IAI1 0.98 | Eubacterium rectale 0.986 | [1] 0.97 | Lactobacillus gasseri 0.935 | Lactobacillus paracasei 0.955 | Odoribacter splanchnicus 1.04 | [2] 0.964 | Parabacteroides merdae 0.967

Oc1ccc(Cc2ccc(O)cc2)cc1
inactive: Coprococcus comes 0.968 | Escherichia coli ED1a 1.03 | Escherichia coli IAI1 0.979 | Eubacterium rectale 1.09 | [1] 0.987 | Lactobacillus gasseri 1.04 | Lactobacillus paracasei 0.962 | Odoribacter splanchnicus 0.942 | [2] 0.89 | Parabacteroides merdae 0.994

O=[N+]([O-])/N=C1\NCCN1Cc1ccc(Cl)nc1
inactive: Coprococcus comes 0.975 | Escherichia coli ED1a 1.02 | Escherichia coli IAI1 1 | Eubacterium rectale 1.06 | [1] 1.06 | Lactobacillus gasseri 0.862 | Lactobacillus paracasei 0.951 | Odoribacter splanchnicus 1.09 | [2] 1.02 | Parabacteroides merdae 1.07

S=C1NCCN1
inactive: Coprococcus comes 1.02 | Escherichia coli ED1a 1.01 | Escherichia coli IAI1 1.01 | Eubacterium rectale 1.04 | [1] 1.08 | Lactobacillus gasseri 1.02 | Lactobacillus paracasei 0.923 | Odoribacter splanchnicus 1.04 | [2] 1.05 | Parabacteroides merdae 1.04

Oc1ccc(Cl)cc1Cl
inactive: Coprococcus comes 1.01 | Escherichia coli ED1a 0.974 | Escherichia coli IAI1 0.979 | Eubacterium rectale 1.13 | [1] 0.93 | Lactobacillus gasseri 0.769 | Lactobacillus paracasei 1.01 | Odoribacter splanchnicus 0.969 | [2] 0.967 | Parabacteroides merdae 0.853

Nc1nc(N)[nH]c(=O)n1
inactive: Coprococcus comes 1.02 | Escherichia coli ED1a 1.02 | Escherichia coli IAI1 1.03 | Eubacterium rectale 0.978 | [1] 0.964 | Lactobacillus gasseri 0.982 | Lactobacillus paracasei 1.04 | Odoribacter splanchnicus 0.956 | [2] 1.05 | Parabacteroides merdae 1.01

CCN(Cc1ccc(Cl)nc1)/C(=C/[N+](=O)[O-])NC
inactive: Coprococcus comes 0.959 | Escherichia coli ED1a 1.04 | Escherichia coli IAI1 0.987 | Eubacterium rectale 0.948 | [1] 0.928 | Lactobacillus gasseri 0.966 | Lactobacillus paracasei 0.992 | Odoribacter splanchnicus 0.95 | [2] 1.04 | Parabacteroides merdae 0.989

CCSC(=O)N1CCCCCC1
inactive: Coprococcus comes 1.02 | Escherichia coli ED1a 0.991 | Escherichia coli IAI1 0.993 | Eubacterium rectale 0.977 | [1] 1.06 | Lactobacillus gasseri 1.06 | Lactobacillus paracasei 0.954 | Odoribacter splanchnicus 0.947 | [2] 0.997 | Parabacteroides merdae 1

CC(C)CC(C)c1sccc1NC(=O)c1cn(C)nc1C(F)(F)F (stereo not given)
inactive: Coprococcus comes 0.984 | Escherichia coli ED1a 0.998 | Escherichia coli IAI1 0.946 | Eubacterium rectale 1.01 | [1] 1.04 | Lactobacillus gasseri 0.945 | Lactobacillus paracasei 1.02 | Odoribacter splanchnicus 0.782 | [2] 0.856 | Parabacteroides merdae 0.977

CCCOC(=O)c1ccccc1C(=O)OCCC
inactive: Coprococcus comes 1.11 | Escherichia coli ED1a 1.02 | Escherichia coli IAI1 1.05 | Eubacterium rectale 1.1 | [1] 1.15 | Lactobacillus gasseri 0.999 | Lactobacillus paracasei 1.09 | Odoribacter splanchnicus 0.698 | [2] 0.953 | Parabacteroides merdae 0.993

COP(=O)(OC)Oc1ccc([N+](=O)[O-])cc1
inactive: Coprococcus comes 1.07 | Escherichia coli ED1a 1.03 | Escherichia coli IAI1 0.996 | Eubacterium rectale 1.17 | [1] 1.09 | Lactobacillus gasseri 0.998 | Lactobacillus paracasei 1.02 | Odoribacter splanchnicus 0.954 | [2] 0.981 | Parabacteroides merdae 1.02

CNC(=O)Oc1cc(C)c(S(C)=O)c(C)c1 (stereo not given)
inactive: Coprococcus comes 0.997 | Escherichia coli ED1a 1.01 | Escherichia coli IAI1 0.97 | Eubacterium rectale 0.884 | [1] 1.09 | Lactobacillus gasseri 0.963 | Lactobacillus paracasei 0.952 | Odoribacter splanchnicus 0.996 | [2] 1 | Parabacteroides merdae 1.05

CC1CNC(=S)N1 (stereo not given)
inactive: Coprococcus comes 1.03 | Escherichia coli ED1a 1.01 | Escherichia coli IAI1 1.06 | Eubacterium rectale 1.06 | [1] 1.05 | Lactobacillus gasseri 0.989 | Lactobacillus paracasei 1.06 | Odoribacter splanchnicus 1.02 | [2] 0.983 | Parabacteroides merdae 1.02

CNc1cnn(-c2cccc(C(F)(F)F)c2)c(=O)c1Cl
inactive: Coprococcus comes 0.978 | Escherichia coli ED1a 0.99 | Escherichia coli IAI1 0.981 | Eubacterium rectale 0.995 | [1] 0.946 | Lactobacillus gasseri 0.975 | Lactobacillus paracasei 0.943 | Odoribacter splanchnicus 0.992 | [2] 1.01 | Parabacteroides merdae 0.989

CCC(C)c1ccccc1OC(=O)NC (stereo not given)
inactive: Coprococcus comes 1.01 | Escherichia coli ED1a 0.968 | Escherichia coli IAI1 0.974 | Eubacterium rectale 0.964 | [1] 0.998 | Lactobacillus gasseri 1.07 | Lactobacillus paracasei 0.918 | Odoribacter splanchnicus 1.08 | [2] 1.03 | Parabacteroides merdae 0.986

CN1COCN(Cc2cnc(Cl)s2)/C1=N/[N+](=O)[O-]
inactive: Coprococcus comes 0.965 | Escherichia coli ED1a 0.987 | Escherichia coli IAI1 0.97 | Eubacterium rectale 0.953 | [1] 0.958 | Lactobacillus gasseri 1.04 | Lactobacillus paracasei 0.913 | Odoribacter splanchnicus 0.999 | [2] 0.991 | Parabacteroides merdae 0.994

CCCN(CCCl)c1c([N+](=O)[O-])cc(C(F)(F)F)cc1[N+](=O)[O-]
inactive: Coprococcus comes 0.914 | Escherichia coli ED1a 0.983 | Escherichia coli IAI1 0.987 | Eubacterium rectale 0.942 | [1] 1.05 | Lactobacillus gasseri 0.875 | Lactobacillus paracasei 1.06 | Odoribacter splanchnicus 1.13 | [2] 0.962 | Parabacteroides merdae 0.955

COc1nn(CSP(=S)(OC)OC)c(=O)s1
inactive: Coprococcus comes 1.06 | Escherichia coli ED1a 1 | Escherichia coli IAI1 1 | Eubacterium rectale 1.08 | [1] 1.01 | Lactobacillus gasseri 0.987 | Lactobacillus paracasei 1.01 | Odoribacter splanchnicus 1.08 | [2] 1 | Parabacteroides merdae 1.04

CCC(C)(NC(=O)c1cc(Cl)c(C)c(Cl)c1)C(=O)CCl (stereo not given)
active: [2] 0.643
inactive: Coprococcus comes 0.945 | Escherichia coli ED1a 1.01 | Escherichia coli IAI1 0.995 | Eubacterium rectale 0.892 | [1] 0.906 | Lactobacillus gasseri 0.942 | Lactobacillus paracasei 1.02 | Odoribacter splanchnicus 0.914 | Parabacteroides merdae 0.907

CCC/C(=N\OCC)C1=C(O)CC(CC(C)SCC)CC1=O (stereo not given)
inactive: Coprococcus comes 0.986 | Escherichia coli ED1a 0.986 | Escherichia coli IAI1 0.973 | Eubacterium rectale 0.937 | [1] 0.867 | Lactobacillus gasseri 0.964 | Lactobacillus paracasei 0.978 | Odoribacter splanchnicus 0.979 | [2] 0.991 | Parabacteroides merdae 0.988

Cc1c(F)c(F)c(COC(=O)[C@@H]2[C@H](/C=C(\Cl)C(F)(F)F)C2(C)C)c(F)c1F (mixture of isomers)
inactive: Coprococcus comes 0.956 | Escherichia coli ED1a 1 | Escherichia coli IAI1 0.993 | Eubacterium rectale 1.01 | [1] 1 | Lactobacillus gasseri 0.897 | Lactobacillus paracasei 0.956 | Odoribacter splanchnicus 1.04 | [2] 0.976 | Parabacteroides merdae 0.994
